Bioassay records: PubChem, National Center for Advancing Translational Sciences (NCATS)
In the library only some 5.3% were active in any assay of this set; here they are far more common.
Six1-Eya2 blk – Six1/Eya2 interaction inhibition. activity change, % (no concentration beside the values). 360,000 compounds, 0.56% hits. AlphaScreen GST-Six1/His-Eya2 binding, biochemical; hits give low values. AID 651725. Q15475+O00167; in the data active means activity change below about -65%; inconclusive means mostly about -30% to -63%; further: on the % scale 0 is the no-effect control and ±100 the full control effect
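Six1/Eya2 binding was read as AlphaScreen signal after compounds were pinned into GST-Six1 plus His-tagged Eya2 (5X stock 250/500 nM) in pH 8.0 Tris/NaCl/TCEP buffer, beads added, then incubated 1 h, 37 C, dark.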
TDP1 inh – blocks human tyrosyl-DNA phosphodiesterase 1; Q9NUW8; recombinant TDP1, AlphaScreen DNA substrate cleavage; Potency, µM (highest dose often 130 µM), without a hit: at the highest dose activity change, negative = inhibition, hits mostly inhibitors; 350,000 compounds, 0.28% hits; AID 485290; further: potency means the concentration at half of the fitted maximal effect; on the % scale 0 is the no-effect control and ±100 the full control effect; nearly all actives have a fitted effect of over 40% in size
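Steps: enzyme plus compound, 15 min RT; add biotin/phosphotyrosine-FITC oligonucleotide (15 nM final), react 5 min; add donor/acceptor beads (10 ug/ml final), 10 min; read AlphaScreen. Tdp1 at 1 nM final.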
JMJD2A Tudor inh – inhibitors of human JMJD2A Tudor domain. 390,000 compounds, 4.4% hits. AlphaScreen JMJD2A-Tudor / H3K4me3 peptide binding. Potency, µM (highest dose often 114 µM), inactives show at the top dose activity change, negative = inhibition, hits mostly inhibitors. O75164; further: potency means the concentration at half of the fitted maximal effect; on the % scale 0 is the no-effect control and ±100 the full control effect; nearly all actives have a fitted effect of over 50% in size
CtBP-E1A inh – blocks the CtBP interaction with E1A; AlphaScreen GST-E1A/His-CtBP binding, 1536-well; hits give low values; activity change, % (concentration not given with the values); 340,000 compounds, 0.49% hits; AID 651724; in the data active means activity change below about -65%; inconclusive means mostly about -30% to -63%; further: on the % scale 0 is the no-effect control and ±100 the full control effect
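Homogeneous bead-based format: GST-tagged E1A captured on glutathione donor beads, His-tagged CtBP on nickel acceptor beads; compounds precede bead addition by 2 h at 37 °C.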
BAZ2B block – blocks human BAZ2B; Q9UIF8; AlphaScreen BAZ2B-H3K14Ac peptide displacement; Potency, µM (titrated, usually from 114 µM), for the others: at the top dose activity change, negative = inhibition, usual class: inhibitors; 360,000 compounds, 4.4% hits; further: potency means the concentration at half of the fitted maximal effect; on the % scale 0 is the no-effect control and ±100 the full control effect; nearly all actives have a fitted effect of over 60% in size
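AlphaScreen displacement: compounds (up to 110uM) incubated 30 min at room temperature with a preformed 50 nM BAZ2B/50 nM biotinylated H3K14Ac peptide complex in PBS pH 7.4 with Tween-20. Donor and acceptor beads at 10 ug/mL final added, 20 min light-protected before reading.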
HP1b chromo inh – inhibitors of HP1-beta chromodomain binding to methylated histone tails; AlphaScreen HP1-beta / biotin-H3K9me3 peptide binding; Potency, µM (top dose mostly 114 µM), inactives show at the top dose activity change, negative = inhibition, hits mostly inhibitors; 390,000 compounds, 0.56% hits; AID 540317; further: potency means the concentration at half of the fitted maximal effect; nearly all actives have a fitted effect of over 70% in size
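HP1-beta protein (50 nM final) preincubated 30 min at room temperature with biotinylated H3(1-18)K9me3 peptide (50 nM) in PBS pH 7.4, 0.01% Tween-20, then compound added for 30 min. AlphaScreen streptavidin donor/nickel chelate acceptor beads (10 ug/mL final), 30 min dark, luminescence read.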
* = called active by the depositor; ? = inconclusive; . = no result given; [ ] = remark or other dose. Unless noted, the call rests on the fitted dose curve; in most records, active means well fitted inhibition curve with a large enough effect; inconclusive means small, poorly fitted or top-dose-only effect; inactive means no such curve, though single readings can be large or run the other way.

SMILES	Six1-Eya2 blk	TDP1 inh	JMJD2A Tudor inh	CtBP-E1A inh	BAZ2B block	HP1b chromo inh
CCn1c(=O)cc(OCC(=O)N2CCN(c3cccc(Cl)c3)CC2)c2ccccc21	.	4.6%	5.1%	.	?	13.8%
CCn1cc(C(=O)O)c(=O)c2cc(F)c(N3CCN(C(=S)NC(=O)c4ccccc4Br)CC3)cc21	-9.0	3.5%	-25.0%	-11.1	70.8µM*	-6.6%
COc1ccccc1CNN	-6.1	5.4%	39.8µM*	-6.4	?	-1.9%
C#CCOCCOCCOCCNc1nc(N2CCOCC2)nc(N2CCN(C(=O)[C@H]([C@@H](C)CC)n3cc([C@@H](N)CO)nn3)CC2)n1	0.2	0.0%	-26.2%	-2.0	-26.8%	?
Cc1ccc(Cn2cccc2C2=NC(C)(C)CO2)cc1	.	0.0%	-15.7%	.	.	31.9%
Cc1coc2c1C(=O)C(=O)c1c-2ccc2c1CCCC2(C)C	-6.8	21.2%	44.7µM*	-15.5	7.94µM*	?
COc1cccc(C(=O)N2CCN(Cc3ccccc3C(F)(F)F)CC2)c1	7.5	-12.2%	-2.1%[11.4 µM]	-4.5	28.2µM*	?
COc1cc(F)c(S(=O)(=O)N2CCN(S(=O)(=O)c3cccc(N)c3)CC2)c(F)c1	.	1.5%	-1.4%	.	.	.
O=C(CN1CCCC1)Nc1ccc(F)c(Cl)c1	9.4	3.4%	22.4µM*	5.3	?	-21.1%
O=C(C(=O)N1CCCc2ccccc21)c1c[nH]c2ccccc12	0.9	7.9%	-12.9%	2.8	-1.9%	0.2%
CC(/C=N/n1c(-c2ccco2)n[nH]c1=S)=C\c1ccco1	-5.2	-3.2%	44.7µM*	-1.3	?	?
Clc1cccc(CSc2nnc([C@@H]3CCCN3)o2)c1	-0.4	1.9%	-19.1%[57.1 µM]	-3.7	79.4µM*	62.6%
COc1ccc(CCNC(=O)CN(c2ccccc2)S(=O)(=O)N(C)C)cc1OC	.	2.1%	-7.9%	.	-12.6%	22.4%
COc1ccc(C(=O)/C=C/c2ccc(O)cc2)c(O)c1CC=C(C)C	?	3.9%	44.7µM*	-26.9	?	?
Cc1ccoc1C(=O)NCCNc1ccc(Cl)cc1[N+](=O)[O-]	?	10.1%	?	-13.8	44.7µM*	?
CCCOc1cccc(C2c3c(oc4ccc(F)cc4c3=O)C(=O)N2CCc2ccc(OC)cc2)c1 (stereo unspecified)	.	-1.1%	-3.8%	.	1.3%	33.5%
Oc1ccc2ccccc2c1/C=N/n1cnnc1	-2.3	5.7%	-1.1%	-0.8	-2.5%	20.2%
Cc1c(Cl)cnc(NC(=O)COC(=O)c2ccc([N+](=O)[O-])s2)c1Cl	-21.3	-13.3%	50.1µM*	-18.5	44.7µM*	-19.0%
COC(=O)c1cccc(Cn2nc(C)c([N+](=O)[O-])c2C)c1	2.8	11.1%	50.1µM*	14.5	-14.6%	9.1%
CC(C)N1CCN(S(=O)(=O)c2ccccc2)CC1	1.9	.	28.2µM*	4.6	?	?
Cc1oc2ncn(C)c(=O)c2c1C(=O)NCc1ccccc1	.	3.2%	-13.6%	.	6.7%[57.1 µM]	-0.5%
CCC(C)C(=O)Nc1nc(-c2ccc3c(c2)NC(=O)CO3)cs1 (stereo unspecified)	-12.6	4.1%	-22.9%[57.1 µM]	-10.1	-8.6%	?
Brc1ccc(-c2ccc(CNCCSc3nnnn3-c3ccccc3)o2)cc1	.	4.7%	-34.6%	.	20µM*	7.6%
COc1ccc(C)cc1NC(=O)CC(=O)Nc1ccc2nc3n(c(=O)c2c1)CCCCC3	.	5.1%	?	.	?	26.5%
Cc1c(C(=O)Nc2nc(-c3ccccn3)cs2)oc2ccccc12	-73.3*	-2.2%	?	-86.2*	35.5µM*	?
SMILES	Six1-Eya2 blk	TDP1 inh	JMJD2A Tudor inh	CtBP-E1A inh	BAZ2B block	HP1b chromo inh
COc1ccc(-n2cnc3c(c2=N)C(c2cccc(OC)c2)c2c(ccc4ccccc24)O3)cc1 (stereo unspecified)	.	6.8%	?	.	.	.
CCCCCCCC/C=C\CCCCCCCC(=O)O	8.8	6.4%	89.1µM*	-1.5	-23.1%	86.1%
ClC(CCN1CCN(Cc2ccccc2)CC1)c1ccccc1 (stereo unspecified)	10.9	.	50.1µM*	0.2	.	10.9%
Cc1ccc(S(=O)(=O)NCCCCCC(=O)Nc2nccs2)cc1	8.9	3.1%	?	-3.3	79.4µM*	8.0%
Cc1ccc(Cl)cc1N1CCN(C(=O)c2cc(S(=O)(=O)N3CCCC3)cn2C)CC1	.	-5.2%	-16.8%	.	-15.4%	29.1%
Cc1ncc(CO)c(/C=N/NC(=S)Nc2ccc(Cl)c(Cl)c2)c1O	-16.0	2.5%	?	.	22.4µM*	?
CCN(CC)Cc1cc(C(C)(C)C)cc(N2CCOCC2)c1O	2.8	.	?	-6.1	.	?
Fc1ccc(-n2ncc3c(Nc4cccc(Cl)c4)ncnc32)cc1	.	2.6%	-3.1%	.	5.5%	25.4%
CCOC(=O)CC1(C)NC(C(=O)O)C(C)(C)S1 (stereo unspecified)	-8.6	.	5.01µM*	?	.	-12.8%
CC(C)CC(=O)n1sc(NC(=O)c2ccccc2)nc1=O	-0.5	4.9%	-4.3%	24.9	6.4%	40.4%
COCCCNC(=S)NNC(=S)Nc1cccc(Cl)c1	6.3	10.1%	3.16µM*	.	-26.0%	-12.0%
c1ccc(CCNCCOc2ccccc2)cc1	4.4	.	2.82µM*	5.3	?	-20.9%
Nc1ncnc(Oc2cccc3cccnc23)c1[N+](=O)[O-]	-66.6*	-5.1%	-0.7%	-13.1	44.7µM*	31.4%
COc1cccc([C@@H]2Oc3ccc(OC)cc3C(=O)[C@H]2OC(=O)NCc2ccco2)c1	.	3.1%	.	.	.	.
O=C1C=CC2=C3c4cc(O)c(O)cc4CC3(O)COC2=C1O (stereo unspecified)	?	?	3.16µM*	?	.	?
COC(=O)c1c(C(=O)OC)c2cccc3cc(-c4ccccc4)c4ccc1c4n32	?	11.8%	8.91µM*	?	2.51µM*	?
O=C(CCC(=O)N1CC2CCCN2c2ccccc21)NCc1ccccc1F (stereo unspecified)	.	8.4%	44.7µM*	.	-32.1%	34.6%
Cc1c(Cl)cccc1-c1ccc(CNCc2ccccn2)o1	?	.	?	?	25.1µM*	5.2%
CC(=O)OC1[C@H](Oc2c(O)c(C)c3c4c2[C@@H](C)CC[C@@H]4[C@@H](C)C[C@@H]3C=C(C)C)OC[C@@H](O)[C@@H]1O (stereo partly specified)	-3.9	4.7%	?	-0.4	.	-9.4%
Cc1cc2c(s1)c1cnn(Cc3ccc(Br)cc3F)c(=O)c1n2C	.	.	-21.9%	.	.	.
c1ccc2c(NCCc3c[nH]c4ccccc34)c3ccccc3nc2c1	-26.6	.	50.1µM*	.	35.5µM*	-7.1%
Cc1cccc(CNC(=O)CN2CC(C)Sc3ccccc32)c1 (stereo unspecified)	.	5.3%	-24.6%	.	-20.5%	11.2%[57 µM]
COc1ccc(-c2sc3ccccc3c2-c2ccc(OCCN(C)C)cc2)cc1	-29.5	13.4%	35.5µM*	?	.	?
CCOc1ccc(-c2cccc(NS(=O)(=O)c3ccccc3C(F)(F)F)c2)nn1	.	4.1%	-19.2%	.	-0.5%	25.9%[57 µM]
Cn1c(/C(C#N)=N/O)nc2ccccc21	-3.0	0.0%	?	-1.0	70.8µM*	6.8%
